Bioassay records deposited in PubChem by National Center for Advancing Translational Sciences (NCATS).
BRCA1 expr up: qHTS Assay to Identify Small Molecule Activators of BRCA1 Expression; MCF7-BRCA1-FFLuc reporter, luminescence, 48 h; response scale: scaled: vehicle 0%, 10 µM genistein 100%; Potency, µM (highest dose often 46.1 µM), without a hit: at the highest dose activation, actives largely listed as activators; 380,000 tested, 1.1% active; AID 624202, 2012; note: potency is the fitted concentration of half-maximal effect; nearly all actives have a fitted effect of over 80% in size
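Activators of BRCA1 expression were detected as increased firefly luciferase luminescence in engineered MCF7 cells after 48 h compound incubation. Signals were scaled to genistein 10 microM as full activation.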
p53 reactivator: qHTS assay for re-activators of p53 using a Luc reporter. H1299 p53-A138V BP100-luciferase reporter, luminescence, 24 h. Potency, µM (series often up to 92.2 µM), inactives show top-dose activity change, positive = activation, actives largely listed as activators. 320,000 tested, 0.063% active. AID 504706, 2011; note: potency is the fitted concentration of half-maximal effect; % of control where 0% means no effect; nearly all actives have a fitted effect of over 45% in size
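p53-null H1299 cells stably carrying temperature-sensitive p53-A138V and a BP100-luciferase reporter were pinned with compounds (4-point, 1:5 series) and held 24 hrs at 37 deg C. Luminescence was read 10 min after detection reagent.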
miR-21 reporter: qHTS Assay for Modulators of miRNAs and/orActivators of miR-21; HeLa miR-21 FLuc reporter, luciferase, 48 h; Potency, µM (doses to about 38.3 µM), inactives show at the top dose activity change, positive = activation, hits mostly activators; 340,000 tested, under 10 active;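 note: % of control where 0% means no effect; miR-21 action dims this reporter so a rising signal means less miR-21 action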
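HeLa cells endogenously expressing miR-21, stably carrying CMV-driven firefly luciferase with a downstream miR-21 binding site, 2000 cells/well. Titrations up to approximately 40 uM, 48 hours; luciferase luminescence read.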
Anesthetic bind: qHTS Assay for Identification of Novel General Anesthetics; Potency, µM (top dose mostly 77.5 µM), for inactives: at the highest dose activity change, negative = displacement, most hits filed as inhibitors; 350,000 tested, 0.074% active; apoferritin/1-aminoanthracene competitive binding, fluorescence; AID 485281, 2010; Ferritin light chain (Equus caballus), P02791; note: potency is the fitted concentration of half-maximal effect; % is set by controls: 0 for no effect and ±100 for the full control effect; nearly all actives have a fitted effect of over 20% in size
Target sequence (P02791 2-175 limits assumed): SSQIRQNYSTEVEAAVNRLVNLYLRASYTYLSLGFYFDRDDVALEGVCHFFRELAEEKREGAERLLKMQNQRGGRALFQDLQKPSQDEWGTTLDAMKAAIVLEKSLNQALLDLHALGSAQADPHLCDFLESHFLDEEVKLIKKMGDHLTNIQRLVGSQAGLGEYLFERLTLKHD
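Probe: 1-aminoanthracene (50% saturated, PBS). Protein: horse-spleen apoferritin, 10 uM. Incubation: 10 min, room temperature. Detection: 380 nm excitation, 535 nm emission. Analysis: normalized response, four-parameter Hill.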
* hit, by the source's call; u = inconclusive; x = no result given. Only some compounds are listed: those with a hit (about 1.1% of all), similar ones and a draw of the others. Calls come from the whole dose curve; as a rule, active = well fitted curve in the direction sought with a large enough effect; inconclusive = small, poorly fitted or top-dose-only effect, or another doubt; inactive = no such curve, though single readings can be large; an effect the other way counts as inactive or inconclusive.

SMILES	BRCA1 expr up	p53 reactivator	miR-21 reporter	Anesthetic bind
COc1cc2c(NC3CCN(C)CC3)nc(N3CCCN(C)CC3)nc2cc1OCC1CCCCN1 (stereo unspecified)	-55%	x	x	x
O=C(Cn1cc(SCc2ccc(Cl)cc2)c2ccccc21)N1CCOCC1	u	u	-34%	3%
O=C(c1ccncc1)N1CCN(S(=O)(=O)c2ccccc2F)CC1	-2%	1%	x	x
CC(C)(C)C(=O)Nc1ccccc1C(=O)OCc1cc(=O)n2ccsc2n1	x	x	-1%	-1%
CCN(CC)c1ccc(/C=C/C(=O)C2C(=O)C=C(C)OC2=O)cc1 (stereo unspecified)	5.6µM*	u	-51%	-11%
NC(=O)c1ccsc1NC(=O)CSc1ccccc1F	11µM*	u	-47%	1%
OCCc1ccc(NCCc2cccs2)cc1	8.9µM*	x	x	x
COc1ccc(-c2cc3ccc(OCC(C)=O)cc3oc2=O)cc1OC	10µM*	u	-62%	-2%
Fc1ccc(Cc2cn3cc(-c4ccc(Cl)cc4)nc3s2)cc1	0.89µM*	x	-47%	0%
O=C(c1cccs1)N1CCN(Cc2ccccc2)CC1	29%	2%	-10%	-10%
CN(C)c1ccnc2sc(C(=O)c3ccc(Br)cc3)c(N)c12	71%	-3%	-10%	-3%
Cc1nc(-c2ccc(NC(=O)CC(C)C)cc2)cs1	2.2µM*	u	-44%	-3%
O=C(Nc1ccc(N2CCOCC2)cc1)C1CCN(C(=O)OCc2ccccc2)CC1	2.8µM*	4%	-2%	2%
COc1ccc(CNC(=O)Nc2cccc(C)c2)cc1	3.2µM*	18%	-55%	-9%
Cn1c(Nc2ccccc2)nc2ccccc21	40%	x	-37%	u
CC(C(=O)Nc1ccc(S(=O)(=O)N2CCCC2)cc1)N1CCCC(C(N)=O)C1 (stereo unspecified)	3%	-7%	x	x
Cc1ccc(CONC(=O)c2ccccc2)cc1	2.2µM*	20%	-66%	-2%
Fc1ccc(N/N=C/c2cccnc2)c(F)c1	5.6µM*	0%	-27%	-15%
C/C(=N\O)c1ccc2c3c([nH]c2c1)CCCC3	10µM*	u	-27%	7%
CCOc1ccccc1CNC(=O)C1CCN(c2nn3cc(-c4ccc(F)cc4)nc3s2)CC1	x	x	-27%	9%
CN(C(=O)c1cccc(NC(=O)Cc2ccc(NC(=O)C3CCN(C(=O)C4CC4)CC3)cc2)c1)C1CCCCC1	10%	x	x	x
C=CCN(C(=O)C1=NN(C2CCS(=O)(=O)C2)C(=O)CC1)c1nc(-c2ccc([N+](=O)[O-])cc2)cs1 (stereo unspecified)	5µM*	-3%	-32%	-19%
CCOc1ccc(NC(=O)Cn2c(C)cc3ccccc3c2=O)cc1	x	x	-22%	0%
N#Cc1cccc2cccc(S(=O)(=O)N3CCOCC3)c12	-24%	4%	x	x
O=C(NCc1cccc(Cl)c1)c1ccc(-c2cccnc2)c2ccoc12	48%	x	x	x
SMILES	BRCA1 expr up	p53 reactivator	miR-21 reporter	Anesthetic bind
NNC(=O)c1cccn(Cc2ccc(Cl)cc2Cl)c1=O	-26%	0%	4%	2%
CN(C)CCCOc1ccc(C(C)(C)c2ccccc2)cc1	-12%	3%	-13%	16µM*
CCN(CC1CCCO1)C(=O)c1cc(COc2cc(C)c(Cl)c(C)c2)on1 (stereo unspecified)	6.3µM*	x	-49%	u
CC(NC(=O)C1CCN(C(=O)N2CCOc3ccccc32)CC1)c1ccccc1 (stereo unspecified)	x	x	-19%	16µM*
Cc1ccccc1CNC(=O)Nc1ccc(Cl)cc1	7.1µM*	x	-47%	-16%
CCN(CC)C(=O)c1cc2c(=O)c3cc(Cl)ccc3oc2nc1C	u	-10%	-16%	0%
O=C(CNc1ccc(C(F)(F)F)cc1[N+](=O)[O-])OCC(=O)c1ccccc1	-37%	-6%	-10%	28µM*
O=C(CCN=C1NS(=O)(=O)c2ccccc21)OCc1ccccc1	-10%	-1%	x	x
CCC1(CC)Nc2ccccc2C(=O)N1c1ccc(OC)cc1	u	9%	-40%	67%
COc1cccc(Cn2cnc3c(sc4nc(C)cc(C)c43)c2=O)c1	-14%	-2%	-21%	-4%
O=C(Nc1ccc(C(F)(F)F)cc1)C1CCCN(c2cnccn2)C1 (stereo unspecified)	x	x	-4%	90%
Cc1ccc(NC(=O)CCn2nnc3ccccc32)c(C)c1	u	-3%	-6%	-2%
COc1ccccc1N1CCN(/N=C/c2ccc([N+](=O)[O-])cc2)CC1	5µM*	x	-13%	-6%
O=C(Nc1ccc2c(c1)OCO2)c1ccc2sc([C@@H]3O[C@H](CO)[C@@H](O)[C@H]3O)nc2c1	3.2µM*	x	x	x
Cc1noc(C)c1S(=O)(=O)N(C)C[C@H]1Oc2ccc(NS(=O)(=O)c3ccccc3)cc2C(=O)N([C@H](C)CO)C[C@@H]1C	4%	10%	x	x
O=C(/C=C/c1ccc(OCCCF)cc1)N1CCOCC1	10µM*	13%	-55%	2%
C(/C=C/c1ccco1)=N/N1CCN(c2ccccc2)CC1	10µM*	u	-42%	-15%
O=C(Nc1ccccc1N1CCOCC1)[C@@H]1O[C@H](CO)[C@H](O)[C@H](O)[C@H]1O	16%	x	x	x
O=C(COC(=O)c1cnccn1)Nc1ncc(C(F)(F)F)cc1Cl	-2%	3%	x	x
CNc1nc(-c2ccc3c(c2)CCN3C(=O)c2ccc(F)cc2)cs1	36%	-2%	-30%	-14%
CCC(=O)N1N=C(c2ccc(C)o2)CC1c1ccc(N(C)C)cc1 (stereo unspecified)	63%	8%	-30%	-14%
O=C(Nc1nccs1)c1ccc2sc([C@H]3C[C@H](O)[C@@H](CO)O3)nc2c1	13µM*	x	x	x
CCn1c(CCCOc2ccc(Cl)cc2Cl)n[nH]c1=S	6.3µM*	3%	-48%	-19%
Nc1sccc1C(=O)c1ccc(Cl)cc1	6.3µM*	u	-23%	-17%
Nc1ccc2nc(-c3ccccc3)[nH]c2c1	97%	9%	-31%	95%
SMILES	BRCA1 expr up	p53 reactivator	miR-21 reporter	Anesthetic bind
COc1cc(S(=O)(=O)NCc2ccc3c(c2)OCO3)ccc1F	-4%	-6%	-6%	-2%
Nc1c(C(=O)NCc2ccco2)nnn1-c1ccccc1	13µM*	5%	-45%	-15%
COc1ccc(Br)cc1CNC(=O)CCc1cn(Cc2ccc(C)cc2)c2ccccc12	x	x	9%	70%
CC(=O)NCCc1nc2cc(NC(=O)c3ccc(F)cc3)ccc2n1C	-35%	29%	-43%	4%
Cc1ccc(C(=O)N/C(=C\c2ccccc2)C(=O)OCc2ccccc2)cc1	7.9µM*	u	-51%	-2%
O=C(Nc1ccccc1F)c1csc(COCCO)n1	13%	x	x	x
COCCCNC(=O)c1sc2nc(C)c(C(=O)Nc3ccc(C)cc3C)c(-c3ccc(Cl)cc3)c2c1N	x	x	24%	117%
